# Screening data: PubChem, Broad Institute
# The list is a sample of the results.
# aSyn UTR act = Activators via SNCA 5'UTR binding, MLPCN. activity score, % (tested at 7.5 µM), hits read low. 300,000 tested, 7.1% active. alpha-synuclein 5'UTR reporter, activators screen; in the data active = activity score below about -60%
# * = called active by the depositor.
SMILES,aSyn UTR act
Cc1ccc2nc(-c3ccc(N4C(=O)CC(N5CCN(CCO)CC5)C4=O)cc3)sc2c1 (stereo not drawn),-87*
N#CCc1ccc(NC(=O)Nc2cccc(Cl)c2)cc1,-143*
Cc1cccc(C(=O)Nc2ccc(O)cc2)c1,-98*
CC(=O)c1ccc(Nc2nc(=O)c3cccnc3s2)cc1,-124*
c1ccc(OCc2nc3ccccc3[nH]2)cc1,-153*
Cc1nc(NC(=S)NC(=O)c2cccs2)ccc1Br,-161*
O=C(/C=C/c1ccc(F)cc1)Nc1nc2ccccc2[nH]1,-129*
CSc1ccccc1OCc1cc(C(=O)N(C)Cc2ccc(C)o2)no1,-123*
Cc1ccc(C(=O)Nc2ccc(S(=O)(=O)NCc3ccco3)cc2)cc1,-92*
CCCCNC(=O)c1cc(-c2ccc3c(c2)OCO3)on1,-66*
Cc1ccc(S(=O)(=O)Nc2cccc3cccnc23)c([N+](=O)[O-])c1,71
Cc1cc(C)nc(NC(=O)CSc2nc3ccccc3o2)n1,-153*
Fc1ccc2nc(Nc3nc4cc5c(cc4s3)OCCO5)sc2c1,-128*
Cc1ccc(-c2nc3ccc(Cl)cc3n2OC(C)C(=O)O)cc1 (stereo not drawn),-127*
Cc1csc(NC(=O)c2ccc(C)o2)n1,-161*
O=C(O)c1ccc2noc(-c3ccccc3)c2c1,-119*
Cc1cc(C)n2nc(-c3ccccc3)cc2n1,-97*
C=CC(=O)Oc1ccc(N2Cc3ccccc3C2=O)cc1,-114*
CCOC(=O)c1c(C)[nH]c(C(=O)N/N=C/c2cccc(OC)c2)c1C,-104*
O=C(Nc1nccs1)c1ccc(-c2ccc(F)cc2)o1,-260*
O=C(COc1ccc2c(c1)CCC2)N1CCc2ccccc21,-123*
Nc1c(C(=O)c2ccccc2)sc2nsc(SCCN3CCCC3)c12,-87*
CC1OC(Nc2ccc(N=Nc3ccccc3)cc2)C(O)C(O)C1O (stereo not drawn),-63*
COc1ccc(CNC(=O)Cn2cccc2C(=O)c2ccccc2)cc1,-69*
Cc1cc2nc3ccc(=[N+](C)C)cc-3sc2cc1N,91
SMILES,aSyn UTR act
COc1ccc(CNC(=O)CN(c2cc(C)cc(C)c2)S(=O)(=O)c2c(C)[nH]c(=O)[nH]c2=O)cc1,-81*
CCN=c1scc(C)n1/N=C/c1ccsc1,-226*
O=C1CN(c2ccccc2)C(=S)N1C(=O)c1ccc(Br)cc1,-150*
Cc1ccc2nc(-c3ccc(SCC(=O)Nc4nc(C)cs4)nc3)[nH]c2c1,-247*
CCOC(=O)c1cc2cc3ccccc3cc2[nH]1,-300*
c1ccc2cc(-c3csnn3)ccc2c1,-74*
COc1ccc(-c2ccc(CO)o2)cc1N,-82*
COC(=O)c1cccc(NC(=O)Nc2ccccc2OC)c1,-65*
Cc1ccc(NC(=O)Nc2ccccc2)nc1,-119*
CCOc1c(Br)cc(CNc2ccc3c(c2)OCCO3)cc1OC,97
COc1ccc2cc(C3OCCO3)c(Cl)nc2c1,-108*
Cc1cc(N2CCN(C)CC2)nc2ccc(NC(=S)NCCC(C)C)cc12,-86*
OC1c2cc(Br)ccc2N=C2CCCN21 (stereo not drawn),-88*
COc1cc(/C=C/c2ccc(O)cc2)cc(OC)c1,-156*
CCOc1ccc(C2CC(c3ccc(CC)cc3)Nc3nc(N)nn32)cc1 (stereo not drawn),-65*
CCOc1ccc(C(=O)Nc2cccc(-c3ccc(N4CCOCC4)nn3)c2)cc1OCC,-69*
Cc1ccc(Nc2nc(COC(=O)COc3ccc(C=O)cc3)cs2)cc1,-107*
COC(=O)c1c(-c2ccncc2)csc1NC(=O)c1ccoc1C,-120*
CC1=NN(c2ccccc2)C(=O)/C1=C\c1cn(CCC#N)nc1-c1ccc(Cl)cc1,-85*
Cc1cc(C)c2sc(NNC(=O)c3ccc(S(=O)(=O)N4CCc5ccccc5C4)cc3)nc2c1,77
O=C(OCc1cccc(F)c1)c1ccc2c(c1)-c1ccccc1C2=O,-68*
Cc1ccc(/C=C/c2nc3ccccc3c(=O)[nH]2)cc1,68
COC(=O)Cc1c(OC)ccn(CCc2c[nH]c3ccccc23)c1=O,-149*
O=C(O)C1CC=CCC1C(=O)Nc1ccc2c(c1)OCCO2 (stereo not drawn),-73*
CC1Cc2cc(/C=C3/SC(=S)NC3=O)ccc2O1 (stereo not drawn),-106*
SMILES,aSyn UTR act
Cc1ccc(C(=O)Nc2ccc3c(c2)OCO3)cc1Cl,-123*
Cc1cc(C)nc(Nc2n[nH]c(-c3ccc(N)cc3)n2)n1,-140*
COc1cc(Cl)ccc1OCc1cc(C(=O)N(C)CCc2cnn(C)c2)no1,-91*
Cc1ccn2c(C(=O)c3ccc(Cl)cc3)cnc2c1,-81*
COc1cccc(/C=N/NC(=O)CCn2nnc3ccccc32)c1,-120*
Cn1c(NCc2ccc(Cl)cc2)nc2ccccc21,-100*
COc1cccc(NC(=S)N/N=C2\CC3CCC2(C)C3(C)C)c1 (stereo not drawn),-78*
Oc1ccc(-c2csc(Nc3ncccn3)n2)c(O)c1,-165*
O=C(Nc1ccc(-c2nc3cccnc3s2)cc1)c1ccc(Cl)nc1,-151*
O=C(c1ccco1)N1CCN(c2ncnc3c(-c4ccccc4)nsc23)CC1,-106*
COc1ccccc1/C=C/C(=O)NC(=S)Nc1ccccn1,-126*
CN1C(=O)/C(=C2\SC(N3CCCCCC3)=NC2=O)c2ccccc21,-153*
O=C(Cc1ccccc1[N+](=O)[O-])NCc1ccc(Cl)cc1,-94*
Cc1ccccc1OCc1n(CC(=O)OC2CC(C)CCC2C(C)C)c2ccccc2[n+]1C (stereo not drawn),85
CCOC(=O)Cc1cnc(NC(=O)c2ccccc2)s1,-113*
O=C(COc1ccccc1Cl)Nc1ccc2oc(=O)ccc2c1,-72*
CCS(=O)(=O)n1nc(-c2ccccc2)nc1NCc1ccco1,-71*
CCCCN1C=CC(=C2C(=O)c3ccccc3C2=O)C=C1,98
Brc1ccc(NC2=Nc3ccccc3CC2)cc1,-172*
O=C(Nc1ccccc1)c1cc2ccc3ccccc3c2s1,-90*
CCCCOC(=O)Nc1ccc(N2CCOCC2)cc1,-163*
COc1nc(-c2ccc(C)cc2)ccc1-c1noc(-c2ccco2)n1,-70*
O=C(N/N=C/c1cccnc1)c1cc(Br)ccc1O,-125*
O=C(CCCc1ccccc1)N1CCN(C2CCCCC2)CC1,-115*
c1ccc(CCNc2ncnc3nc[nH]c23)cc1,-113*
SMILES,aSyn UTR act
O=C(Nc1cccc([N+](=O)[O-])c1)c1ccc2ccccc2c1O,-128*
O=C(NCc1nnnn1-c1ccc(F)cc1)c1ccc([N+](=O)[O-])o1,-136*
O=C(Nc1ccc(Cl)cc1)c1csc(-c2ccccc2)n1,-68*
O=C(NNC(=O)c1ccc(O)cc1O)c1ccc(Cl)cc1,-72*
Cc1nn(-c2ccccc2)c(Cl)c1/C=N/NC(=O)c1ccnn1C,-108*
CCN(CC)CCOc1c(Br)ccc2c1sc1nc3n(c(=O)c12)CCC3,-111*
CN(C(=O)/C=C/c1ccc([N+](=O)[O-])s1)c1ccccc1,-82*
CCC(=O)c1ccc(OCc2ccc(C(=O)OC)cc2)cc1,-73*
Cc1ccc(/C=C2/CCc3c([nH]c4ccccc34)C2=O)cc1,-180*
Cc1cc(C(=O)COC(=O)c2ccc3c(c2)OCO3)c(C)n1CC1CCCO1 (stereo not drawn),-68*
CC(=O)Nc1ccc2nc(NC(=O)c3cccnc3)sc2c1,-92*
C/C(=N\NC(=O)c1nnn(-c2nonc2N)c1C)c1ccc(OCc2ccccc2)cc1,-67*
CC(=O)c1coc2c1cc(O)c1ccccc12,-83*
NC(=NCCc1ccccc1)NC(=O)c1cc(Cl)ccc1O,-108*
Cc1ccc2c(c1)COc1c3ccc(C(=O)NCC4CC4)cc3nn1-2,-177*
Cc1ccc(-n2cnc3cc(NCc4cccs4)ccc32)cc1,-94*
